Screening data (PubChem BioAssay)
Pf growth 48h = P. falciparum growth inhibition at 48 hours (one generation); P. falciparum luciferase growth in erythrocytes, 48 h; Potency, µM (top dose mostly 28.7 µM), for inactives: top-dose activity change, negative = inhibition, hits mostly inhibitors; 310,000 tested, 5.9% active
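Read-out is firefly luciferase luminescence from an integrated reporter in P. falciparum, so falling signal marks reduced parasite growth. Infected erythrocytes were at 2% hematocrit and 0.1% parasitemia (final) in Albumax-supplemented RPMI 1640.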
HCV inhibitor = inhibitors of hepatitis C virus infection | Huh7.5.1 HCVcc-Cre infection, luciferase reporter, 44 h | Potency, µM (series often up to 41.8 µM), for inactives: top-dose activity change, negative = inhibition, usual class: inhibitors | 340,000 tested, 3.4% active | AID 651820
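Seed cells (1,000/well) for 4 h; treat with compound and infect with HCVcc-Cre, moi about 0.5. Incubate 44 h, then detect luciferase activity.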
AMA1 RON2 block = AMA1-RON2 (P. falciparum) interaction inhibition; 360,000 tested, 0.2% active; AID 720542; AlphaScreen AMA1-biotinylated RON2 peptide binding; Potency, µM (series often up to 58.2 µM), for inactives: top-dose activity change, negative = inhibition, usual class: inhibitors;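 note: 0% = vehicle wells and -100% = peptide control; nearly all actives have a fitted effect of over 45% in size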
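AMA1 (3D7) with his tag at 25 nM final met compounds first, then biotinylated RON2 peptide at 25 nM; detection used donor plus acceptor beads, 10 µg/mL apiece, read by AlphaScreen after 30 min at room temperature.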
Pf growth 96h = inhibits malaria parasite growth, 96 h; P. falciparum luciferase reporter growth, 96 h; Potency, µM (doses to about 28.7 µM), without a hit: top-dose activity change, negative = inhibition, most hits filed as inhibitors; 320,000 tested, 6.9% active
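Infected RBCs, 2% Hct / 0.05% parasitemia final; luciferase-reporter P. falciparum; cpd 96 h, 37 C, 5% CO2; luciferase detection reagent; luminescence.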
The depositor's hits bear a star; [ ] = remark or other dose. In the library only some 11% were active in any assay of this set; here they are far more common. Calls come from the whole dose curve; as a rule, active = well fitted curve in the direction sought with a large enough effect; inconclusive = small, poorly fitted or top-dose-only effect, or another doubt; inactive = no such curve, though single readings can be large; an effect the other way counts as inactive or inconclusive. Unless noted, % is set by controls: 0 for no effect and ±100 for the full control effect; potency is the fitted concentration of half-maximal effect.

What do the screens show for `Cc1ccccc1NC(=O)Cc1nc(CCl)cs1`?
Pf growth 48h: inconclusive; HCV inhibitor: 19%; AMA1 RON2 block: 0%; Pf growth 96h: inconclusive

Results for COC(=O)C1CCN(C(=O)COC(=O)CCc2nc3ccccc3c(=O)[nH]2)CC1 ?
Pf growth 48h: 7%; HCV inhibitor: 2%; AMA1 RON2 block: -6%; Pf growth 96h: 28%

How did Cc1ccc(NC(=O)c2nc[nH]c2C(=O)NCCCCCNC(=O)OC(C)(C)C)cc1 do in these assays?
Pf growth 48h: 3.3µM*; HCV inhibitor: inconclusive; AMA1 RON2 block: 109%; Pf growth 96h: inconclusive

What do the screens show for `CCc1c(C)nc(N)n2c(SCC(=O)N3CCCC(C)C3)nnc12` (stereo unspecified)?
Pf growth 48h: 21%; HCV inhibitor: 11%; AMA1 RON2 block: -3%; Pf growth 96h: -4%

What do the screens show for `O=C(Nc1ccccc1)C1=C[C@H](C2CCCCC2)C[C@H](OCCCCO)O1`?
HCV inhibitor: 3%; AMA1 RON2 block: 13%

Results for COc1ccccc1C1(CCNC(C)c2cccs2)CCOC(C(C)C)C1 (stereo unspecified) ?
Pf growth 48h: 8.3µM*; HCV inhibitor: inconclusive; AMA1 RON2 block: -20%; Pf growth 96h: 8.3µM*

What do the screens show for `CCOC(=O)CSc1ncnc2c1sc1nc(N3CCOCC3)c3c(c12)CCCC3`?
HCV inhibitor: 5%; AMA1 RON2 block: 12%; Pf growth 96h: -12%

How did COc1cc(/C=C/C(=O)OCC(=O)Nc2c(C)n(C)n(-c3ccccc3)c2=O)ccc1O do in these assays?
Pf growth 48h: -6%; HCV inhibitor: 6%; AMA1 RON2 block: -4%; Pf growth 96h: 1%

Results for Cc1ccc(C)c(C(=O)OCC(=O)Nc2ccc(N3CCOCC3)cc2)c1 ?
Pf growth 48h: -6%; HCV inhibitor: -2%; AMA1 RON2 block: -17%; Pf growth 96h: 3%

What do the screens show for `Oc1ccc(Cl)cc1N=Cc1sc2ccccc2c1Cl`?
Pf growth 48h: inconclusive; HCV inhibitor: -29%; AMA1 RON2 block: 12%; Pf growth 96h: 2.3µM*

What do the screens show for `CC(=O)COc1ccc2oc(=O)cc(-c3cc4ccccc4o3)c2c1`?
Pf growth 48h: -4%; HCV inhibitor: 14µM*; AMA1 RON2 block: -4%; Pf growth 96h: inconclusive

Results for Oc1cc2c(cc1O)[C@H]1c3ccc(O)c(O)c3OC[C@@]1(O)C2 ?
Pf growth 48h: 3.7µM*; HCV inhibitor: inconclusive; AMA1 RON2 block: 32µM*; Pf growth 96h: 6.6µM*

How did O=C(Cn1ncc2c([nH]c3ccccc32)c1=O)N1CCN(c2ccccn2)CC1 do in these assays?
Pf growth 48h: -14%; HCV inhibitor: 14%; AMA1 RON2 block: 10%; Pf growth 96h: 1.3µM*

Results for CCOc1ccc(S(=O)(=O)n2cc(-c3ccccc3)c(N)n2)cc1 ?
Pf growth 48h: inconclusive; HCV inhibitor: 5%; AMA1 RON2 block: -8%; Pf growth 96h: inconclusive

How did N#Cc1ccccc1OCC(=O)NNC(=O)CCC1CCCC1 do in these assays?
HCV inhibitor: 2%; AMA1 RON2 block: 83%

How did CCN1CCN(c2nnc(-c3ccc(F)cc3)c3ccccc23)CC1 do in these assays?
Pf growth 48h: 5%; HCV inhibitor: 2.8µM*; AMA1 RON2 block: 10%; Pf growth 96h: 3%

How did COc1cccc(OC)c1OCC(O)CN1CCN(c2ccccc2F)CC1 (stereo unspecified) do in these assays?
Pf growth 48h: -12%; HCV inhibitor: 1%; AMA1 RON2 block: 9%; Pf growth 96h: 4.7µM*

What do the screens show for `Cn1c(N)c(C(=O)COC(=O)c2ccc3c(c2)C(=O)N(c2ccc(Cl)cc2)C3=O)c(=O)n(C)c1=O`?
Pf growth 48h: 3%; HCV inhibitor: 5%; AMA1 RON2 block: 1%; Pf growth 96h: 17%

How did O=C(O)CCC/C=C\C[C@@H]1[C@@H](/C=C/[C@@H](O)COc2cccc(C(F)(F)F)c2)[C@H](O)C[C@@H]1O do in these assays?
Pf growth 48h: -9%; Pf growth 96h: 0.95µM*

How did COc1cc(OC)cc(C(=O)N2CCC(N3CCCCCC3)CC2)c1 do in these assays?
Pf growth 48h: -2%; HCV inhibitor: -20%; AMA1 RON2 block: -21%; Pf growth 96h: 6%

Results for Fc1cccc(Cl)c1-c1nnc2ccc3ccccc3n12 ?
Pf growth 48h: 2%; HCV inhibitor: 10µM*; AMA1 RON2 block: -11%; Pf growth 96h: -53%[5.75 µM]

What do the screens show for `COC(=O)c1ccccc1NC(=O)C1CCN(C(=O)c2ccc(OC)cc2)CC1`?
Pf growth 48h: 0%; HCV inhibitor: 4%; AMA1 RON2 block: 3%; Pf growth 96h: 12µM*

What do the screens show for `CC(=O)c1ccc(N2CCN(C(=O)c3n[nH]c4ccccc34)CC2)cc1`?
Pf growth 48h: inconclusive; HCV inhibitor: -21%; AMA1 RON2 block: -13%; Pf growth 96h: -29%

What do the screens show for `COCCNC(=O)CCCCCNS(=O)(=O)c1ccc(C)cc1`?
Pf growth 48h: 2%; HCV inhibitor: 14%; AMA1 RON2 block: -12%; Pf growth 96h: 0%

What do the screens show for `NC(=O)CC(NC(=O)c1cccc(Br)c1)c1ccc(NC2CCN(Cc3ccccc3)CC2)c([N+](=O)[O-])c1` (stereo unspecified)?
Pf growth 48h: 25%; HCV inhibitor: -26%; AMA1 RON2 block: -20%; Pf growth 96h: inconclusive

How did CCC(C)(C(=O)Nc1ccc(OC)cc1)N(C)C(=O)Cn1nnnc1N (stereo unspecified) do in these assays?
Pf growth 48h: -14%; HCV inhibitor: -10%; AMA1 RON2 block: 3%; Pf growth 96h: 20%

How did O=[N+]([O-])c1ccc(CNCc2cc(Cl)ccc2O)cc1 do in these assays?
Pf growth 48h: 12µM*; HCV inhibitor: inconclusive; AMA1 RON2 block: 67%; Pf growth 96h: inconclusive

What do the screens show for `COc1ccc(-c2cc(C(=O)N3CCCC(C(F)(F)F)C3)c3ccccc3n2)cc1OC` (stereo unspecified)?
Pf growth 48h: inconclusive; HCV inhibitor: inconclusive; AMA1 RON2 block: 9%; Pf growth 96h: inconclusive

Results for COc1ccc(/C=C/C(=O)c2ccc(O)cc2)cc1CN1CCOCC1 ?
Pf growth 48h: inconclusive; HCV inhibitor: -4%; AMA1 RON2 block: -14%; Pf growth 96h: -18%

What do the screens show for `CCN(C(=O)COC(=O)c1cccnc1SC)c1c(N)n(Cc2ccccc2)c(=O)[nH]c1=O`?
Pf growth 48h: -13%; HCV inhibitor: 5%; AMA1 RON2 block: 2%; Pf growth 96h: 4%

What do the screens show for `O=C(CSc1nc(Nc2ccccc2)nc(N2CCOCC2)n1)Nc1ccc2c(c1)OCCO2`?
Pf growth 48h: 9.3µM*; HCV inhibitor: -27%; AMA1 RON2 block: -16%

How did Cc1cccc(-c2cc(C(=O)Nc3ccncc3)c3ccccc3n2)c1 do in these assays?
Pf growth 48h: 1µM*; HCV inhibitor: -17%; AMA1 RON2 block: -7%; Pf growth 96h: 2.3µM*

How did O=C1c2cccc3cccc(c23)C(=O)N1CC1CCN(S(=O)(=O)c2ccccc2)CC1 do in these assays?
HCV inhibitor: -26%; AMA1 RON2 block: -7%

What do the screens show for `COc1ccc2nc(N/C(N)=N/C(=S)Nc3cccc(C)c3)nc(C)c2c1`?
Pf growth 48h: inconclusive; HCV inhibitor: inconclusive; AMA1 RON2 block: -9%; Pf growth 96h: 20%
